# Screening results (PubChem)
# Beta cell apopt = inhibitors of cytokine-induced beta cell apoptosis, primary screen, luminescence | 300,000 tested, 0.8% active | protection from apoptosis, % (no concentration beside the values) | INS-1E cytokine-induced death, ATP luminescence, 48 h; percent of positive-control rescue, neutral wells zero;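 active = Every replicate reaches about 75%, or at least half do and their mean reaches it too, limit read from the data; inconclusive = At least half of replicates reach the limit but their mean does not; inactive = Under half of replicates reach the limit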;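 note: 0% = cytokine-treated negative control wells and 100% = positive control rescue; higher means more ATP so stronger rescue from cytokine killing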
# GRIN3A LBD mod = binders of NR3A ligand-binding domain, primary screen, biophysical, differential scanning fluorimetry, uHTS; 340,000 tested, 2.5% active; NR3A LBD differential scanning fluorimetry, Tm shift; 0% = protein alone, 100% = glycine-bound protein; Glutamate receptor ionotropic, NMDA 3A (GRIN3A) ligand-binding domain; Tm shift relative to glycine control, % at 25 µM; AID 1259313, 2017;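 active = melting temperature shift of at least 10% of the positive control shift, at one fixed dose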
# Mdm2 MdmX PPI = inhibitors of human Mdm2-MdmX association, primary screen, cell-based, luminescence, split luciferase, SaOS-2, uHTS. Protein Mdm4 (Homo sapiens) + E3 ubiquitin-protein ligase Mdm2 (Homo sapiens), …. SaOS-2 split-luciferase Mdm2/MdmX complementation. inhibition, % at 8 µM. 330,000 tested, 3% active;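 active = inhibition of at least 50% at 8 µM in the primary screen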
# Gli-Sufu block = Gli-Sufu pathway antagonists, primary screen, luciferase luminescence, Sufu-KO-LIGHT cells, uHTS; Sufu-KO-LIGHT fibroblasts, Gli luciferase reporter luminescence; inhibition, % at 5 µM; 340,000 tested, 0.74% active; AID 588413, 2011;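 active = inhibition above about 55%, limit read from the data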;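 note: 0% = DMSO-treated cells and 100% = wells with medium but no cells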
# CSC inhib = cancer stem cell viability inhibitors, primary screen, luminescence | cancer stem cell-like cells viability | inhibition, % at 7.5 µM | 300,000 tested, 1.1% active; in the data active = inhibition above about 75%; inconclusive = no clear call, values can overlap the other calls; tested in HMLE shEcad cells
# MPTP block = mitochondrial permeability transition pore inhibitors, primary screen, biochemical, isolated mouse mitochondria, absorbance; inhibition, % at 10 µM; 360,000 tested, 1.4% active; Ca2+ swelling absorbance, 30 min;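 active = inhibition of 50% or more, scaled per plate between neutral and stimulator controls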;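 note: 0% = DMSO wells given calcium and 100% = 1 mM EGTA wells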
# Mdm2-MdmX conf = Mdm2-MdmX complex disruptors, retested hits, confirmation, luminescence, single concentration; shares compounds with Mdm2 MdmX PPI; Mdm2-MdmX binding, luminescent assay; 10,000 tested, 55% active; AID 489028, 2010; inhibition, % at 8 µM; in the data active = inhibition above about 40%
# FLuc counter = full-length luciferase signal inhibition, confirmation, counter-screen for Mdm2/MdmX interaction inhibitor project, cell-based, single concentration, SaOS-2; shares compounds with Mdm2 MdmX PPI; AID 504607, 2011; 6,200 tested, 77% active; SaOS-2 full-length luciferase counterscreen, luminescence; inhibition, % at 8 µM;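 active = mean inhibition at 8 µM reaching about 37%, which flags the compound as non-specific, limit read from the data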;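 note: p53-null SaOS-2 cells with luciferase driven by a doxycycline-inducible promoter; compound on cells about two nights before reading with doxycycline added after day one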
# The depositor's hits bear a star; ? = inconclusive; . = no result shown. This is a sample that favours compounds with a hit; in the whole collection about 6.6% have one here.
SMILES,Beta cell apopt,GRIN3A LBD mod,Mdm2 MdmX PPI,Gli-Sufu block,CSC inhib,MPTP block,Mdm2-MdmX conf,FLuc counter
Cc1cccc(C(=O)O/N=C(\N)Cc2ccc([N+](=O)[O-])cc2)c1,-4,1,89*,-8,-15,-5,56*,54*
OC[C@@H]1CN(Cc2ccc(Cl)cc2)C[C@H](n2cnc3c(NC4CCC4)ncnc32)O1,.,.,.,.,.,0,.,.
Cc1cc(C)cc(OCc2ccc(C(=O)N3N=C(C(F)F)CC3(O)C(F)F)o2)c1 (centres undefined),9,0,25,-7,11,2,.,.
C[C@@H]1CN([C@@H](C)CO)C(=O)c2cccc(NC(=O)Nc3ccc(F)cc3)c2O[C@@H]1CN(C)Cc1ccc(Oc2ccccc2)cc1,66,2,76*,42,.,-1,22,.
CCc1ccc2c(c1)C1(NN=C(c3ccc(C)cc3)S1)C(=O)N2 (centres undefined),50,-3,74*,-12,9,1,68*,63*
O=C(c1cc(-c2cccs2)nn1-c1ccccc1)N1CCN(S(=O)(=O)c2ccccc2)CC1,8,1,55*,8,53,1,38,92*
O=C(Nc1ccccn1)C1CCN(S(=O)(=O)c2ccc(Cl)cc2)CC1,-8,0,-19,-14,-7,-1,.,.
COc1cccc(OC)c1C(=O)O/N=C(\N)c1ccncc1,2,3,6,4,2,1,.,.
Cc1nn(-c2ccccc2)c(C)c1/C=N/NC(=O)c1cc(C23CC4CC(CC(C4)C2)C3)[nH]n1,18,-1,63*,6,97*,-1,30,.
COc1ccc(-n2nnc3c(=O)n(CC(=O)Nc4ccc5c(c4)OCCO5)cnc32)cc1OC,10,7,80*,-6,-27,0,15,.
COc1ccc2c(-c3ccc(S(N)(=O)=O)cc3)c(-c3ccc(S(C)(=O)=O)cc3)sc2c1,.,-2,67*,-2,.,0,14,.
CC(C)(C)NC(=O)CC1C[C@H](C(=O)N2CCCCC2)[C@@]2(CCc3ccccc3)c3[nH]c4ccccc4c3CCN2C1=O (some centres undefined),-7,-6,62*,-2,2,0,50*,70*
COc1cccc2sc(N(CCCN(C)C)C(=O)c3ccc(S(=O)(=O)N4CCCc5ccccc54)cc3)nc12,9,-16,80*,44,23,1,28,.
CC(=O)C1(C)C(=O)N(c2ccc(C)cc2)C(=O)N1c1ccc(C)cc1 (centres undefined),.,1,.,-11,.,-2,.,.
NS(=O)(=O)c1ccc2nc(NC(=O)c3ccc(Br)o3)sc2c1,-5,-1,-12,-27,3,-3,.,.
O=C(COc1ccc(Br)cc1Cl)NC(=O)Nc1ccc2c(c1)OCCO2,0,0,53*,13,-1,0,5,.
O=c1cc(S(=O)(=O)Cc2ccccc2)[nH]c(=O)[nH]1,.,0,.,0,.,1,.,.
Nc1nc2c(nc(SCc3ccccc3Br)n2[C@@H]2O[C@H](CO)[C@@H](O)[C@H]2O)c(=O)[nH]1,-3,-6,-2,22,-9,0,.,.
CC(Oc1cccc(Br)c1)C(=O)NNC(=O)c1ccccn1 (centres undefined),54,2,72*,-2,38,-1,61*,36
Cc1cc(NC(=O)Cc2ccccc2)nc2c1c(=O)oc1ccccc12,9,2,74*,5,44,2,32,.
O=C(N/N=C/c1ccccc1[N+](=O)[O-])c1ccc2c(c1)OCCO2,2,-1,-129,-50,25,2,.,.
COc1cccc(-c2ccc3c(c2)C2CC3CCN2C(C)=O)c1 (centres undefined),.,-2,.,2,.,1,.,.
CN=C(Nc1cccnc1)c1ccccc1,0,1,-1,6,-15,0,.,.
Cc1cccn2c(=O)c3cc(C(=O)NCCC4=CCCCC4)n(C)c3nc12,2,1,55*,12,-1,1,12,.
O=C(CCN1C(=O)/C(=C/c2ccccc2Cl)SC1=S)N1CCCC1,-155,9,62*,11,13,-3,24,.
SMILES,Beta cell apopt,GRIN3A LBD mod,Mdm2 MdmX PPI,Gli-Sufu block,CSC inhib,MPTP block,Mdm2-MdmX conf,FLuc counter
COc1cc(/C=C2\CC/C(=C\c3cc(OC)c(O)c(OC)c3)C2=O)cc(OC)c1O,89*,-17,97*,12,86*,14,62*,26
CCCCN(C(=O)CCNC(=O)NC12CC3CC(CC(C3)C1)C2)c1c(N)n(CCC)c(=O)[nH]c1=O,3,4,2,-10,-5,-2,.,.
COc1cc(/C=C/C(=O)OCC(=O)NC(=O)NC(C)C)ccc1O,-2,-1,6,-6,28,-1,.,.
O=[N+]([O-])c1ccc(N2CCCCC2)nc1N1CCCCC1,.,2,29,3,0,4,.,.
COc1cccc(-n2nnnc2SCC(=O)Nc2ccc(OC)cc2OC)c1,5,-1,-17,-5,-7,0,.,.
N#Cc1ccccc1S(=O)(=O)N1CCN(C(=O)[C@H](Cc2ccccc2)NC(=O)c2ccco2)CC1,8,-1,25,7,.,1,.,.
CC(=O)N1CCc2cc(S(=O)(=O)CCC(=O)Nc3cc(C)cc(C)c3)ccc21,.,0,0,-32,-2,0,.,.
CC1CC2(C)Oc3ccccc3CC2C(C)C1CNCCCN(C)C (centres undefined),21,-13,97*,0,49,-11,100*,55*
Cc1nc(N2CCN(c3ccccc3O)CC2)c2c(-c3ccccc3)csc2n1,-9,-10,52*,-4,46,1,55*,59*
CCCCCCCNC(=O)C1(CC2CC(c3cccc(Br)c3)=NO2)CCNCC1 (centres undefined),.,-11,100*,9,159*,0,85*,60*
CC[n+]1c(/C=C/c2c[nH]c3ccccc23)ccc2cc(C)ccc21,.,-6,72*,90*,.,.,56*,73*
CSc1nc(SCC(=O)NCc2ccco2)c2c3c(sc2n1)COC(C)(C)C3,12,-1,51*,2,.,-2,41*,68*
